39 compounds from PubChem BioAssay (Tox21) can be followed below.

SMILES strings stand for the structures. Values joined by “and” are separate entries in the source; they are usually repeats but may differ in a detail not shown here. Identical values can stand only once. Records with an inconclusive call do not appear. A call without a number means that no potency is given here. A structure can be active in one record and inactive in another. Active and inactive are the calls of the source. Calls follow the shape of the dose curve; as a rule, active = well fitted cell-killing curve with a large enough effect in the repeat runs; inconclusive = weak or mixed curves, or effect the other way; inactive = flat fitted curve, though single readings scatter.
Potency is read from the fitted curve at half-maximal effect.

This experiment in a line: qHTS assay to identify small molecule agonists of the sonic hedgehog signaling (Shh) pathway - cell viability counter screen (AID 1259366). Also: nearly all actives have a fitted effect of over 50% in size. Conditions: NIH/3T3 Gli1-Luc viability, CellTiter-Fluor, 24 h; series mostly up to 92.4 µM; viability change, negative = cytotoxic: at the top concentration. The gist of the method: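 Cytotoxicity counter screen run in the same wells as the Shh reporter assay. NIH/3T3 cells carrying a Gli1 response element–driven luciferase were treated with DMSO-dissolved compounds for 24hr, and live-cell protease activity was measured with CellTiter-Fluor.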
(qHTS replaces the single test concentration by a dilution series.)
On to `CCCCCCCC(=O)OC`, for which the Potency entry is “inactive”. As for `CCN(CC)CCCC(C)Nc1ccnc2cc(Cl)ccc12` (centres undefined), the viability change, negative = cytotoxic was 4.99% [at 8.39 µM] (inactive) and -9.75% [at 19 µM] (inactive). For the compound `CC1=C(C)S(=O)(=O)CCS1(=O)=O`, the Potency result is “inactive”. Same read-out and setting: the value for `OCC(CO)(CBr)CBr` was “inactive”; that for `CN(C)CCC(c1ccc(Cl)cc1)c1ccccn1` (centres undefined) was 61.3 µM (active) and inactive; that for `CN(C)CCCN` was “inactive”. On to `C=C(C)C(=O)OCCOCCOCCOC(=O)C(=C)C`, for which the Potency entry was “inactive”. Same read-out and setting: the value for `CCCCC(CC)CO` (centres undefined) was “inactive”. Still for that read-out and setting: in the case of `Cc1ccc(N(C)C)cc1` it was “inactive”. Same read-out and setting: the value for `O=C(O)c1cc(C(=O)O)cc(S(=O)(=O)O)c1` was “inactive”; that for `O=C(O)c1ccc(C(=O)O)cc1` was “inactive”.

For the compound `CCCCCCCCCCCCOCCO`, the “viability change, negative = cytotoxic” value was 4.47% [at 42.5 µM] (inactive).

`CC(O)COCC(C)O` (centres undefined): the Potency entry was “inactive”. On the same count and under the same terms, the value for `C[C@H]1C[C@H]2[C@@H]3CCC4=CC(=O)C=C[C@]4(C)[C@@]3(F)[C@@H](O)C[C@]2(C)[C@@]1(O)C(=O)CO` was “inactive”; that for `CCOC(=O)NNc1nncc2ccccc12` was “inactive”; that for `COc1ccc(Nc2ccccc2)c(C)c1` was “inactive”.

Turning to `O=S(=O)(O)c1ccc2ccccc2c1`, the Potency entry is “inactive”. As to `Cc1cnc(C(=O)NCCc2ccc(S(=O)(=O)NC(=O)NC3CCCCC3)cc2)cn1`, the Potency entry was “inactive”. `O=C1CCC(N2C(=O)c3ccccc3C2=O)C(=O)N1` (centres undefined): the Potency entry is “inactive”. Same read-out and setting: in the case of `Cc1cccnc1` it was “inactive”. Still for that read-out and setting: in the case of `OCCOCCN1CCN(C2=Nc3ccccc3Sc3ccccc32)CC1` it was “inactive”; in that of `CC[C@H](C)C(=O)O[C@H]1C[C@@H](C)C=C2C=C[C@H](C)[C@H](CC[C@@H]3C[C@@H](O)CC(=O)O3)[C@H]21`, “inactive”; in that of `CCCCCOC(C)=O`, “inactive”. The same measure, in the same setting: in the case of `O=[N+]([O-])c1ccc(/C=C/c2ccc([N+](=O)[O-])cc2S(=O)(=O)O)c(S(=O)(=O)O)c1` it was “inactive”; in that of `Cc1cccc(O)c1`, “inactive”; in that of `CCCCCC(N)=O`, “inactive”. On to `Cc1ccc(S(N)(=O)=O)cc1`, for which the Potency result was “inactive”. Still for that read-out and setting: in the case of `COS(C)(=O)=O` it was “inactive”; in that of `CCCC(C)=O`, “inactive”. In the case of `OCc1cccnc1`, the Potency entry was “inactive”. Same read-out and setting: in the case of `C=CCOC(=O)c1ccccc1C(=O)OCC=C` it was “inactive”; in that of `CCCSc1ccc2nc(NC(=O)OC)[nH]c2c1`, “inactive”; in that of `O=P(OC(CCl)CCl)(OC(CCl)CCl)OC(CCl)CCl`, 30.5 µM (active). Still for that read-out and setting: in the case of `COc1ccc2cc([C@H](C)C(=O)O)ccc2c1` it was “inactive”; in that of `O=C(O)[C@H](O)[C@@H](O)[C@H](O)[C@H](O)CO`, “inactive”; in that of `Cc1cc(C)c(C)cc1C`, “inactive”.

Regarding `CCCCOC(=O)COc1ccc(Cl)cc1Cl`, the Potency entry is “inactive”.

For `C[C@H]1C[C@@H]2[C@H]([C@@H](O)C[C@@]3(C)[C@H]2CC[C@]3(O)C(=O)CO)[C@@]2(C)C=CC(=O)C=C12`, the Potency result was “inactive”.

On to `C=C(C)C(=O)Nc1ccc(Cl)c(Cl)c1`, for which the Potency result was “inactive”.
